In PubChem BioAssay (Tox21):
Inconclusive results are not listed. Active and inactive are the calls of the source. Unless noted, calls come from the whole dose curve; as a rule, active = well fitted curve in the direction sought with a large enough effect in the repeat runs; inconclusive = weak or mixed curves; inactive = no such curve, though single readings can be large; an effect the other way counts as inactive or inconclusive.

How the values were obtained:
[1] = qHTS assay to identify small molecule antagonists of the peroxisome proliferator-activated receptor delta (PPARd) signaling pathway - cell viability counter screen (AID 743213); note: nearly all actives have a fitted effect of over 50% in size; note: potency is the fitted concentration of half-maximal effect
In short: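 Viability counter-screen, qHTS format: PPARd-bla HEK293H, L165041 300 nM final, 17 h compound exposure at 37 C, CellTiter-Glo luminescence after 30 min RT.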

[2] = qHTS assay to identify small molecule agonists of the farnesoid-X-receptor (FXR) signaling pathway - cell viability counter screen (AID 743218); note: nearly all actives have a fitted effect of over 45% in size; note: potency is the fitted concentration of half-maximal effect
In short: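 Same-well cytotoxicity check on FXR-UAS-bla HEK 293T cells: 5 h attachment, 16 h compound at 37 C, CellTiter-Glo luminescence read at room temperature after 30 min.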

[3] = qHTS assay to identify small molecule antagonists of the farnesoid-X-receptor (FXR) signaling pathway - cell viability counter screen (AID 743221; active = well fitted cell-killing curve with a large enough effect in the repeat runs, not every such curve was filed as active; note: % is set by controls: 0 for no effect and ±100 for the full control effect; nearly all actives have a fitted effect of over 50% in size)
In short: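 GeneBLAzer FXR-UAS-bla HEK 293T cells, compound plus chenodeoxycholic acid (50 uM final), 16 h at 37 C. CellTiter-Glo added to the same wells after the beta-lactamase read; luminescence read after 30 min at room temperature as viability.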

[4] = qHTS assay to identify small molecule agonists of the vitamin D receptor (VDR) signaling pathway - cell viability counter screen (AID 743224); note: nearly all actives have a fitted effect of over 50% in size; note: potency is the fitted concentration of half-maximal effect
In short: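 Counter screen for cytotoxicity: VDR-bla cells at 2,000 cells/well, 16 h compound exposure, then CellTiter-Glo luminescence after the beta-lactamase measurement.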

[5] = qHTS assay to identify small molecule antagonists of the vitamin D receptor (VDR) signaling pathway - cell viability counter screen (AID 743225); note: % is set by controls: 0 for no effect and ±100 for the full control effect; nearly all actives have a fitted effect of over 50% in size
In short: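 VDR-UAS-bla HEK 293T cells were plated and incubated 4 h at 37C, then dosed with compound plus 3 nM (final) 1-alpha,25-dihydroxyvitamin D3 for 16 h. After the 2 h beta-lactamase read, viability in the same wells was read as CellTiter-Glo luminescence after 30 min at room temperature.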

[6] = qHTS assay to identify small molecule agonists of the endoplasmic reticulum stress response signaling pathway - cell viability counter screen (AID 1159517; calls by dose curve)
In short: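 In parallel with the ESRE reporter read, cytotoxicity was scored by CellTiter-Glo luminescence (30 min, room temperature) on HeLa ESRE-bla cells dosed for 5 hr.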

[7] = qHTS assay to identify small molecule antagonists of the retinoid-related orphan receptor gamma (ROR-gamma) signaling pathway - cell viability counter screen (AID 1159520)
In short: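 Tet-on ROR gamma CHO cells were given compounds for 2 hr, then doxycycline hyclate at 1 uM final, and incubated 16 hr at 37 C. Viability was measured as ATP content by CellTiter-Glo luminescence.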

[8] = qHTS assay to identify small molecule agonists of the AP-1 signaling pathway - cell viability counter screen (AID 1159525; calls by dose curve; note: nearly all actives have a fitted effect of over 55% in size)
In short: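 Same-well cytotoxicity counter screen of the Tox21 10K library in ME-180 cells. The readout is ATP-dependent luminescence after 5 h compound treatment. Data are normalised to DMSO and tetra n-octyl ammonium bromide controls.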

[9] = qHTS assay to identify small molecule agonists of the RXR signaling pathway - cell viability counter screen (AID 1159529); note: nearly all actives have a fitted effect of over 50% in size; note: potency is the fitted concentration of half-maximal effect
In short: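 RXR-alpha-UAS-bla HEK 293T cells in medium with 2% charcoal-stripped FBS were pre-incubated 5 hr, then compound-treated 16 hr at 37 C. Viability was read by CellTiter-Glo luminescence in the same wells as the beta-lactamase assay, with tetraoctyl ammonium bromide as positive control.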

[10] = qHTS assay to identify small molecule antagonists of the retinoid acid receptor (RAR) signaling pathway - cell viability counter screen (AID 1159551); note: % is set by controls: 0 for no effect and ±100 for the full control effect; nearly all actives have a fitted effect of over 35% in size
In short: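 Measured by luminescent ATP detection, viability reflects C3RL4 cells treated 6 h at 37 C with test chemicals in the presence of 1 uM (final) retinol.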

[11] = molecular target: Peroxisome proliferator-activated receptor delta (Homo sapiens) (UniProt Q03181); experiment: qHTS assay to identify small molecule agonists of the peroxisome proliferator-activated receptor delta (PPARd) signaling pathway (AID 743212; calls by dose curve; note: % is set by controls: 0 for no effect and ±100 for the full control effect)
Sequence of Peroxisome proliferator-activated receptor delta (Homo sapiens) (Q03181 whole entry, looked up): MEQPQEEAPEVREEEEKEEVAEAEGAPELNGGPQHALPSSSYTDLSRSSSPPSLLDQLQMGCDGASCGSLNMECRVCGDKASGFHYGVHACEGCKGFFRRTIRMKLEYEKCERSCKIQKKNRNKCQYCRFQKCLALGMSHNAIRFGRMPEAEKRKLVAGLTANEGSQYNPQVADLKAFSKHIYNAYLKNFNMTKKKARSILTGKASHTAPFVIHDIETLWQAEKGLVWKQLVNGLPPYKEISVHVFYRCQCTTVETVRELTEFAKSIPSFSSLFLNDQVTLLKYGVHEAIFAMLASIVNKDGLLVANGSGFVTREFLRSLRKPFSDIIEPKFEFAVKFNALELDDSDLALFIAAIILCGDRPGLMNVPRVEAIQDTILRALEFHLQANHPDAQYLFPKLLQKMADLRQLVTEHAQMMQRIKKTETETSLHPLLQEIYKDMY
In short: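 Tox21 library screened in GeneBLAzer PPARd UAS-bla HEK293H cells. After compound treatment at 37 C, a FRET-based beta-lactamase substrate was applied for 2 h and fluorescence recorded.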

[12] = molecular target: Bile acid receptor (Homo sapiens) (UniProt Q96RI1); experiment: qHTS assay to identify small molecule antagonists of the farnesoid-X-receptor (FXR) signaling pathway (AID 743217; active = well fitted inhibition curve with a large enough effect in the signal ratio in the repeat runs, not every such curve was filed as active; the % refers to the signal ratio; note: % is set by controls: 0 for no effect and ±100 for the full control effect)
Sequence of Bile acid receptor (Homo sapiens) (Q96RI1 whole entry, looked up): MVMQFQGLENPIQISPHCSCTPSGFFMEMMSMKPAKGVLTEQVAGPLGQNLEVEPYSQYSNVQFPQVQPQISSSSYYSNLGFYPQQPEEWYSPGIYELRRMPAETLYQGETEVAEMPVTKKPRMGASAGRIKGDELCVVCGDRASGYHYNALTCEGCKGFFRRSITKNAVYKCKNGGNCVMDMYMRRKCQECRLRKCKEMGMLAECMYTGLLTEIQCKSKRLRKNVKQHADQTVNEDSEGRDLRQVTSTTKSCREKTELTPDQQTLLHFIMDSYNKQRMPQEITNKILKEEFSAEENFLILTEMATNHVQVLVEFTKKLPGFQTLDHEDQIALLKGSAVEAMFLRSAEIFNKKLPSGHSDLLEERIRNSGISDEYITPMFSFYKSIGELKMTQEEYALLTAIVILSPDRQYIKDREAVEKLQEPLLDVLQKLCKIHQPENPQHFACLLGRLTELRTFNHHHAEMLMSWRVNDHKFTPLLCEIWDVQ
In short: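 Quantitative HTS, beta-lactamase reporter format: FXR-UAS-bla HEK 293T cells co-treated 16 h at 37 °C with compounds and 50 uM final chenodeoxycholic acid, then read by B/G FRET fluorescence.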

[13] = molecular target: Bile acid receptor (Homo sapiens) (UniProt Q96RI1); experiment: qHTS assay to identify small molecule agonists of the farnesoid-X-receptor (FXR) signaling pathway (AID 743220; active = well fitted activation curve with a large enough effect in the signal ratio in the repeat runs, not every such curve was filed as active; the % refers to the signal ratio; note: % is set by controls: 0 for no effect and ±100 for the full control effect)
In short: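 FXR-UAS-bla HEK 293T cells carrying a UAS-driven beta-lactamase reporter were plated for 5 h at 37C/5% CO2, then exposed to DMSO-dissolved Tox21 10K compounds for 16 h at 37C. A LiveBLAzer B/G FRET substrate was loaded for 2 h at room temperature before fluorescence reading.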

[14] = molecular target: Vitamin D3 receptor (Homo sapiens) (UniProt P11473); experiment: qHTS assay to identify small molecule agonists of the vitamin D receptor (VDR) signaling pathway (AID 743222; calls by dose curve; note: % is set by controls: 0 for no effect and ±100 for the full control effect)
Sequence of Vitamin D3 receptor (Homo sapiens) (P11473 whole entry, looked up): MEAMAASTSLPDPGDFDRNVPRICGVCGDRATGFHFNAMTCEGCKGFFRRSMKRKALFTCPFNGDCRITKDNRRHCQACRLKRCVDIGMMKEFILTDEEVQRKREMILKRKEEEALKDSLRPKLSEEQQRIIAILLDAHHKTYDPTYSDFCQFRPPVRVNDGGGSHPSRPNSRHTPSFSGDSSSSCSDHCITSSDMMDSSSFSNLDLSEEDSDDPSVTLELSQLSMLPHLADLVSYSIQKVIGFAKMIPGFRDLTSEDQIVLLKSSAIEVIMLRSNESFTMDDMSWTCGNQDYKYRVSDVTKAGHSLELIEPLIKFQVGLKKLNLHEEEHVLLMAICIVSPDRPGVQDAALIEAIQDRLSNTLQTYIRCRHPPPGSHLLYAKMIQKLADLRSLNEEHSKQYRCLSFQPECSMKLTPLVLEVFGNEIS
In short: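 Using LiveBLAzer B/G FRET detection, agonism was scored in VDR-bla cells exposed overnight (16 h, 37C) to DMSO-dissolved compounds; substrate incubation was 2 h at room temperature.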

[15] = molecular target: Vitamin D3 receptor (Homo sapiens) (UniProt P11473); experiment: qHTS assay to identify small molecule antagonists of the vitamin D receptor (VDR) signaling pathway (AID 743223; active = well fitted inhibition curve with a large enough effect in the signal ratio in the repeat runs, not every such curve was filed as active; the % refers to the signal ratio; note: % is set by controls: 0 for no effect and ±100 for the full control effect)
In short: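 VDR-bla cells were treated with compound plus 3 nM final 1alpha,25-dihydroxyvitamin D3 for 16 h at 37C. Beta-lactamase reporter read by B/G FRET substrate fluorescence after 2 h at room temperature. qHTS format.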

[16] = qHTS assay to identify small molecule agonists of the AP-1 signaling pathway (AID 1159526; calls by dose curve; note: % is set by controls: 0 for no effect and ±100 for the full control effect)
[17] = molecular target: Nuclear receptor ROR-gamma (Homo sapiens) (UniProt P51449); experiment: qHTS assay to identify small molecule antagonists of the retinoid-related orphan receptor gamma (ROR-gamma) signaling pathway (AID 1159521)
In short: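 Tet-on ROR-gamma CHO cells with ROR response element-luciferase reporter; compounds added 2 hr before 1 uM doxycycline induction, then 16 hr at 37 C. Antagonism scored as decreased ONE-Glo luminescence.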

[18] = molecular target: Retinoic acid receptor RXR-alpha (Homo sapiens) (UniProt P19793); experiment: qHTS assay to identify small molecule agonists of the RXR signaling pathway (AID 1159527; calls by dose curve; note: nearly all actives have a fitted effect of over 35% in size; note: potency is the fitted concentration of half-maximal effect)
Sequence of Retinoic acid receptor RXR-alpha (Homo sapiens) (P19793 whole entry, looked up): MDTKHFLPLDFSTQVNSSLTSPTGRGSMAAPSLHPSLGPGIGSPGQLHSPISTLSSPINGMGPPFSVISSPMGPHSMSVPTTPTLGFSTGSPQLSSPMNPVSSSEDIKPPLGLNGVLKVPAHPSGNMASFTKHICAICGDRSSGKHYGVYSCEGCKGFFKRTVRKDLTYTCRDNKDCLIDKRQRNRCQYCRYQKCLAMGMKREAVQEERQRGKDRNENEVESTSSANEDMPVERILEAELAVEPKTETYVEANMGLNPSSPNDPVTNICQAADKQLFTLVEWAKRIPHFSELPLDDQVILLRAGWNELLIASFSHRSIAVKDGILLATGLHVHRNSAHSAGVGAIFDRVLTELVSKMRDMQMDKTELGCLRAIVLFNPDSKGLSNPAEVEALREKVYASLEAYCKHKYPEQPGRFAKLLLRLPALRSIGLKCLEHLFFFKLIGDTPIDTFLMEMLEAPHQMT
In short: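 GeneBLAzer RXR-alpha-UAS-bla HEK 293T cells in 2% charcoal-stripped FBS medium were exposed to compounds for 16 hr at 37 C in agonist mode. Beta-lactamase reporter read as 460/530 nm FRET ratio after 2 hr substrate loading.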

CC(=O)Nc1ccc(O)cc1
inactive: Potency [1] | Potency [2] | Potency [3] | Potency [4] | Potency [5] | Potency [6] | Potency [7] | Potency [8] | Potency [9] | Potency [10]

COc1ccc(-n2nc(CCC(=O)N(C)O)cc2-c2ccc(Cl)cc2)cc1
inactive: outcome [11] | Potency [3] | Potency [5] | Potency [6] | Potency [7] | Potency [8] | Potency [10]

CCOC(=O)[C@@](C)(N)Cc1ccc(O)c(O)c1
inactive: outcome [11] | Potency [1] | Potency [12] | Potency [2] | Potency [13] | Potency [3] | Potency [14] | Potency [15] | Potency [4] | Potency [5] | Potency [6] | Potency [7] | Potency [16] | Potency [9] | Potency [10]

C/C=C/c1ccc(OC)c(OC)c1
inactive: Potency [7] | Potency [17] | Potency [8] | Potency [16] | Potency [18] | Potency [9] | Potency [10]

CC(C)(C)c1n[nH]c(=O)n(N)c1=O
inactive: Potency [7] | Potency [17] | Potency [8] | Potency [16] | Potency [18] | Potency [9] | Potency [10]

CCc1cccc(CC)c1NC(=O)C(=O)O
inactive: Potency [7] | Potency [17] | Potency [8] | Potency [16] | Potency [18] | Potency [9] | Potency [10]

COc1ccccc1OCCNCC(O)COc1cccc2[nH]c3ccccc3c12 (configuration not stated)
inactive: Potency [13] | Potency [14] | Potency [6] | Potency [10]
active: Potency [2] 26.6 µM | Potency [9] 19 µM

COc1nccnc1CC(C)C
inactive: Potency [7] | Potency [17] | Potency [8] | Potency [16] | Potency [18] | Potency [9]

Cc1ccc(O)cn1
inactive: Potency [7] | Potency [17] | Potency [8] | Potency [16] | Potency [18] | Potency [9] | Potency [10]

COc1ccc(C#N)cc1
inactive: Potency [7] | Potency [17] | Potency [8] | Potency [16] | Potency [18] | Potency [9]

CCCC(=O)OCC(COC(=O)CCC)OC(=O)CCC
inactive: Potency [7] | Potency [17] | Potency [8] | Potency [16] | Potency [18] | Potency [9] | Potency [10]

C#CC(O)CCC (configuration not stated)
inactive: Potency [7] | Potency [17] | Potency [8] | Potency [16] | Potency [18] | Potency [9] | Potency [10]

Brc1ccccn1
inactive: Potency [7] | Potency [17] | Potency [8] | Potency [16] | Potency [18] | Potency [9] | Potency [10]

CC1CNCC(C)O1 (configuration not stated)
inactive: Potency [7] | Potency [17] | Potency [8] | Potency [16] | Potency [18] | Potency [9]

Cc1cc(C)c(C=O)c(C)c1
inactive: Potency [7] | Potency [17] | Potency [8] | Potency [16] | Potency [18] | Potency [9] | Potency [10]

C[Si](C)O[Si](C)C
inactive: Potency [7] | Potency [17] | Potency [8] | Potency [16] | Potency [18] | Potency [9] | Potency [10]

Clc1ccc(C(Cn2ccnc2)OCc2ccsc2Cl)c(Cl)c1 (configuration not stated)
inactive: Potency [1] | Potency [14] | Potency [4] | Potency [6]
active: Potency [2] 18.8 µM

CCCCN(C)C
inactive: Potency [7] | Potency [17] | Potency [8] | Potency [16] | Potency [18] | Potency [9] | Potency [10]

C=C/C=C/C=C/CCCCC
inactive: activity, negative = cytotoxicity [7] -9.56% [at 19 µM] | activity change, negative = inhibition [17] -0.464% [at 19 µM] | viability change, negative = cytotoxic [8] 1.06% [at 15.8 µM] | activation [16] 2.42% [at 15.8 µM] | activation [18] -4.02% [at 15.8 µM] | activity change, negative = cytotoxicity [9] -9.45% [at 15.8 µM]

CCN(CC)c1ccc(N)cc1
active: Potency [1] 31.7 µM | Potency [4] 20 µM
inactive: Potency [12] | Potency [5] | Potency [6]

CC(=O)c1ccccc1N
inactive: Potency [7] | Potency [17] | Potency [8] | Potency [16] | Potency [18] | Potency [9] | Potency [10]

Clc1cc(Cl)c(-c2c(Cl)c(Cl)cc(Cl)c2Cl)cc1Cl
inactive: Potency [7] | Potency [17] | Potency [8] | Potency [16] | Potency [18] | Potency [9] | Potency [10]

OCCCS
inactive: Potency [7] | Potency [17] | Potency [8] | Potency [16] | Potency [18] | Potency [9]

CCc1c(Br)c(Br)c(Br)c(Br)c1Br
active: Potency [18] 38.9 µM
inactive: Potency [7] | Potency [17] | Potency [8] | Potency [16] | Potency [9] | Potency [10]

CCCC(O)C(O)CO (configuration not stated)
inactive: Potency [7] | Potency [17] | Potency [8] | Potency [16] | Potency [18] | Potency [9] | Potency [10]

CCCCCCCC(=O)OCC
inactive: Potency [7] | Potency [17] | Potency [8] | Potency [16] | Potency [18] | Potency [9]
